Results filed as inconclusive are left out. Activity calls are given as the source filed them. Unless noted, calls follow the shape of the full dose curve.
Columns and labels:
[1] = Nuclear factor erythroid 2-related factor 2/antioxidant responsive element (Nrf2/ARE) small molecule agonists: qHTS cell viability counter screen in human keratinocytes (AID 1919968; active = well fitted curve in the direction sought with a large enough effect in the repeat runs; an effect the other way counts as inactive or inconclusive; also: nearly all actives have a fitted effect of over 55% in size)
Summary of the method: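 KeratinoSens HaCaT cells, 1,500/well, preincubated 5 h, then exposed to compounds in DMSO for 23 h at 37 C/5% CO2. Viability read as CellTiter-Fluor fluorescence after 1 h, in the same wells as the ARE-luciferase read.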

[2] = Nuclear factor erythroid 2-related factor 2/antioxidant responsive element (Nrf2/ARE) small molecule agonists: luciferase reporter gene qHTS assay in human keratinocytes (AID 1919969); also: nearly all actives have a fitted effect of over 35% in size
[3] = molecular target: Gonadotropin-releasing hormone receptor (Homo sapiens) (UniProt P30968); assay: Human gonadotropin-releasing hormone receptor (GnRHR) small molecule agonists, calcium flux assay in GnRHR-HEK293 cells (AID 1920063); also: nearly all actives have a fitted effect of over 35% in size
Summary of the method: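 HEK293 cells stably expressing human GnRHR were dye-loaded for 1 h at 37 C. Compound was added in agonist mode and fluorescence (Ex/Em 480/540) recorded kinetically for 3 min. Fifteen concentrations, triplicates.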

[4] = molecular target: KiSS-1 receptor (Homo sapiens) (UniProt Q969F8); assay: Human kisspeptin (KISS1R) small molecule agonists, calcium flux assay in KISS1R-HEK293 cells (AID 1920064; active = well fitted curve in the direction sought with a large enough effect in the repeat runs; an effect the other way counts as inactive or inconclusive)
Summary of the method: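 HEK293 cells stably expressing human KISS1R were loaded with calcium dye for 1 h at 37 C, then given compound; fluorescence (Ex/Em 480/540) was read kinetically for 3 min. Fifteen concentrations, triplicate.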

[5] = G protein-coupled receptor (GPCR) small molecule agonists, calcium flux assay: HEK293 wild type cell line counter screen (AID 1920065)
Summary of the method: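 Wild-type HEK293 cells plated 18 h, loaded with calcium dye 1 h at 37 C, then compounds added in agonist mode (ATP as positive control). Kinetic fluorescence Ex/Em 480/540 recorded 3 min at 1 sec intervals; 15 concentrations, triplicate.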

[6] = p53 small molecule agonists, cell-based qHTS assay with human liver microsomes (AID 1963577)
Summary of the method: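 Compounds act here after metabolic activation: human liver microsomes and NADPH, both at 0.5 mg/mL final, were co-added to p53RE-bla cells. Incubation ran 16 h at 37 C, followed by LiveBLAzer detection.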

[7] = p53 small molecule agonists, cell-based qHTS assay with rat liver microsomes (AID 1963578)
Summary of the method: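 Read-out is beta-lactamase reporter fluorescence (LiveBLAzer, 2 h, room temperature, dark) in p53RE-bla cells treated 16 h at 37 C with compound, rat liver microsomes and NADPH, both 0.5 mg/mL final.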

[8] = p53 small molecule agonists, cell-based qHTS assay with human liver microsomes: qHTS cell viability counter screen (AID 1963579); also: nearly all actives have a fitted effect of over 45% in size
Summary of the method: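 Cells carrying the p53 response-element beta-lactamase reporter are treated for 16 h at 37 C with test compounds in the presence of human liver microsomes and NADPH (both 0.5 mg/mL final); ATP-based CellTiter-Glo luminescence then reports viability.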

[9] = p53 small molecule agonists, cell-based qHTS assay with rat liver microsomes: qHTS cell viability counter screen (AID 1963580); also: nearly all actives have a fitted effect of over 45% in size
Summary of the method: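 In HCT-116 cells carrying a p53 response element-bla reporter, compounds were metabolically activated in situ by rat liver microsomes with NADPH over 16 h. Cell ATP content then served as the cytotoxicity measure.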

[10] = p53 small molecule agonists, cell-based qHTS assay: qHTS cell viability counter screen (AID 1963581); also: nearly all actives have a fitted effect of over 45% in size
Summary of the method: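 p53RE-bla HCT-116 cells, compounds added 5 h after plating and incubated 16 h at 37 C. Cytotoxicity measured in the same wells as intracellular ATP by CellTiter-Glo luminescence after 30 min at room temperature.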

[11] = p53 small molecule agonists, cell-based qHTS assay (AID 1963582; active = well fitted activation curve with a large enough effect in the signal ratio in the repeat runs, not every such curve was filed as active; the % refers to the signal ratio)
Summary of the method: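 p53RE-bla reporter cells, compounds added in DMSO after 5 h plating, incubated 16 h at 37 C. Beta-lactamase read via 2 h room-temperature LiveBLAzer B/G FRET substrate, fluorescence intensity.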

[12] = molecular target: 5-hydroxytryptamine receptor 2A (Homo sapiens) (UniProt P28223); assay: 5-hydroxytryptamine receptor 2A (HTR2A) small molecule antagonists, cell-based qHTS assay (AID 1963586); also: nearly all actives have a fitted effect of over 45% in size
Summary of the method: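 Antagonist-mode intracellular calcium assay: DOI (4 nM) added after 5 min compound pre-incubation at room temperature to dye-loaded HTR2A-CHO cells. Fluorescence followed for 3 min, sampled every second.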

[13] = molecular target: 5-hydroxytryptamine receptor 2A (Homo sapiens) (UniProt P28223); assay: 5-hydroxytryptamine receptor 2A (HTR2A) small molecule agonists, cell-based qHTS assay (AID 1963587); also: nearly all actives have a fitted effect of over 30% in size
Summary of the method: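 HTR2A-CHO cells, plated 18 h at 37 C/5% CO2, dye-loaded 1 h at 37 C; compounds in DMSO added by pin tool (agonist mode). Intracellular calcium flux read as kinetic fluorescence on FDSS over 2 min at 1 s intervals.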

[14] = molecular target: Muscarinic acetylcholine receptor M1 (Homo sapiens) (UniProt P11229); assay: Cholinergic receptor muscarinic 1 (CHRM1) small molecule antagonists, cell-based qHTS assay (AID 1963588); also: nearly all actives have a fitted effect of over 40% in size
Summary of the method: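 CHRM1-CHO calcium-flux assay, antagonist mode. Cells were seeded 18 h, dye-loaded 1 h at 37 C and given compound for 5 min at RT, then acetylcholine was added at 50nM. FDSS fluorescence was read 3 min; 15 concentrations, three runs.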

[15] = molecular target: Muscarinic acetylcholine receptor M1 (Homo sapiens) (UniProt P11229); assay: Cholinergic receptor muscarinic 1 (CHRM1) small molecule agonists, cell-based qHTS assay (AID 1963589); also: nearly all actives have a fitted effect of over 35% in size
Summary of the method: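 CHO cells stably expressing human CHRM1 were loaded with calcium dye for 1 h at 37 C, then compound was added in agonist mode. Intracellular calcium fluorescence was followed kinetically at 1 s intervals. Fifteen concentrations were tested in three independent runs.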

[16] = cAMP Responsive Elements (CRE) small molecule agonists, cell-based qHTS assay (AID 1963590)
Summary of the method: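 CRE-bla HEK 293T cells, 2,000/well in DMEM with 10% dialyzed FBS and 25 mM HEPES, pre-incubated 18 h at 37 C, then exposed to compound 3 h at 37 C. Beta-lactamase reporter read with LiveBLAzer B/G FRET substrate after 2 h at room temperature.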

[17] = cAMP Responsive Elements (CRE) small molecule antagonists, cell-based qHTS assay (AID 1963591; active = well fitted inhibition curve with a large enough effect in the signal ratio in the repeat runs, not every such curve was filed as active; the % refers to the signal ratio)
Summary of the method: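 CRE-bla HEK293T cells plated 18 h, then given compound plus NKH477 at 0.25 uM final for 3 h at 37C. Beta-lactamase reporter read with LiveBLAzer B/G FRET substrate after 2 h at room temperature.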

[18] = molecular target: Beta-2 adrenergic receptor (Homo sapiens) (UniProt P07550); assay: Adrenergic beta2 receptor (ADRB2) small molecule antagonists, cell-based qHTS assay (AID 1963592); also: series mostly up to about 92 µM; nearly all actives have a fitted effect of over 50% in size
Summary of the method: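 Cells (CHO, stable ADRB2 overexpression) incubated 18-20hr at 37C; compounds added from DMSO; agonist mix (1nM isoproterenol, 100uM IBMX, 25uM Ro-20-1724) added; 0.5hr RT; d2-cAMP and anti-cAMP-cryptate added; 1hr RT; 665/615 nm read.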

[19] = molecular target: D(2) dopamine receptor (Homo sapiens) (UniProt P14416); assay: Dopamine D2 receptor (DRD2) small molecule agonists, cell-based qHTS assay (AID 1963594); also: nearly all actives have a fitted effect of over 35% in size
Summary of the method: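 HEK293 cells stably expressing DRD2 were cultured 24 h at 37 C, then given Ro20-1724 (0.1 mM final) and compounds for 10 min at room temperature. NKH477 (200nM) was then added for 30 min. cAMP was read by HTRF.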

[20] = molecular target: D(2) dopamine receptor (Homo sapiens) (UniProt P14416); assay: Dopamine D2 receptor (DRD2) small molecule antagonists, cell-based qHTS assay (AID 1963595; active = well fitted inhibition curve with a large enough effect in the signal ratio in the repeat runs, with a control signal flat; the % refers to the signal ratio)
Summary of the method: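 Human DRD2 antagonist qHTS measuring cAMP by HTRF. The cells are exposed to compound for 10 min, then to NKH477 (200 nM) and quinpirole (12 nM) for 30 min at RT, with Ro20-1724 (0.1 mM) present throughout.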
% is scaled to controls: 0 for no effect and ±100 for the full control effect.

5-hydroxytryptamine receptor 2A (Homo sapiens), sequence (P28223 whole entry, looked up): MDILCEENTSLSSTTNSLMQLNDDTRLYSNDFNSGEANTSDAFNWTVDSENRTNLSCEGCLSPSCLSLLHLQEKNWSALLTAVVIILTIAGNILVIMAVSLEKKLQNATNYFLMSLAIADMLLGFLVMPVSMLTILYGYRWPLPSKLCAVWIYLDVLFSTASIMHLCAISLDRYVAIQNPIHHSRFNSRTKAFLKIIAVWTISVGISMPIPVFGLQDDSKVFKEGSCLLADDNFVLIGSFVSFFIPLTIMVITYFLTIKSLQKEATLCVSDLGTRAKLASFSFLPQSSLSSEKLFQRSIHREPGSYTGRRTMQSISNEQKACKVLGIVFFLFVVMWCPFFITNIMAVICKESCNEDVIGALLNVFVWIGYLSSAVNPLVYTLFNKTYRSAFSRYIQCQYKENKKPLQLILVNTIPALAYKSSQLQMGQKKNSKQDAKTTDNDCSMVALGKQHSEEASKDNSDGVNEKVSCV
Muscarinic acetylcholine receptor M1 (Homo sapiens), sequence (P11229 whole entry, looked up): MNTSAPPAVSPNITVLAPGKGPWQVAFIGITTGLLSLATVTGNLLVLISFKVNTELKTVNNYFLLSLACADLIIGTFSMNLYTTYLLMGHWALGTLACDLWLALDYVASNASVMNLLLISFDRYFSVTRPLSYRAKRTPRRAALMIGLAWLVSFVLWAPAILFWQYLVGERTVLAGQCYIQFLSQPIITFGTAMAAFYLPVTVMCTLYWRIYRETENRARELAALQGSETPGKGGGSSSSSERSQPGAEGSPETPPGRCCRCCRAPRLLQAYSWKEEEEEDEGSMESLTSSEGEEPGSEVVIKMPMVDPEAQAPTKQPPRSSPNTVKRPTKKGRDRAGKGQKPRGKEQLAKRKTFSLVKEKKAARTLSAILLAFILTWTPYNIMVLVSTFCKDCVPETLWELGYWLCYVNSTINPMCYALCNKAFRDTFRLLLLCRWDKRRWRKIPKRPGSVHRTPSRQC
Gonadotropin-releasing hormone receptor (Homo sapiens), sequence (P30968 whole entry, looked up): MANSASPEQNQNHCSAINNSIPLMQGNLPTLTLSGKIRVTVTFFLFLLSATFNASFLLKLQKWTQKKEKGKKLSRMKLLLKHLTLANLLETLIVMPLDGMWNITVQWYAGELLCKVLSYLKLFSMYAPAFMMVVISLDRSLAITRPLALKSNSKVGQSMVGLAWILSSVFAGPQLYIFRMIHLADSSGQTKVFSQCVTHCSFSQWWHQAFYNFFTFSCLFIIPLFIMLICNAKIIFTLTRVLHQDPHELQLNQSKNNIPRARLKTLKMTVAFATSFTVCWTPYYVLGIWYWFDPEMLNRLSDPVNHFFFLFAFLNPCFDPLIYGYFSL
KiSS-1 receptor (Homo sapiens), sequence (Q969F8 whole entry, looked up): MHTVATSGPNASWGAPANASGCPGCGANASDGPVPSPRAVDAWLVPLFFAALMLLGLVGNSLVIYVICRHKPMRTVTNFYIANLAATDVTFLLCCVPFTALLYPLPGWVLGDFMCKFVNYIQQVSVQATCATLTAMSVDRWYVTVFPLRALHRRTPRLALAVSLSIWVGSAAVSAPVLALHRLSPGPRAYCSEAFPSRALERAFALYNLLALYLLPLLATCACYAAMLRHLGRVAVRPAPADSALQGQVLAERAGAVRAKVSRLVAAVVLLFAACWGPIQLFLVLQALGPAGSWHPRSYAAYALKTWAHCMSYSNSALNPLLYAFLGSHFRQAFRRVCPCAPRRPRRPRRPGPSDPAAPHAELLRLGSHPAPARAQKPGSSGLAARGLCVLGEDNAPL
Beta-2 adrenergic receptor (Homo sapiens), sequence (P07550 whole entry, looked up): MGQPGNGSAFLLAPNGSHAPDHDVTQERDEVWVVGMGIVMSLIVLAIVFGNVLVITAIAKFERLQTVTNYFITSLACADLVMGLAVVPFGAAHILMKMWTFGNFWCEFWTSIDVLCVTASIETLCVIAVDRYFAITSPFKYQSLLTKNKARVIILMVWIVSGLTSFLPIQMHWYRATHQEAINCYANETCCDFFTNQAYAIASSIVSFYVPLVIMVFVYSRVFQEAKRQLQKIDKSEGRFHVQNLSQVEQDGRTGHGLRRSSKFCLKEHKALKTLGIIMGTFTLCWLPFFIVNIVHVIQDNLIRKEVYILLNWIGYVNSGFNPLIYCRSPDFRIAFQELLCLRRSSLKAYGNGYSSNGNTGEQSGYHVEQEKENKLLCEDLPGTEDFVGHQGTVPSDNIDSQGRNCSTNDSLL
D(2) dopamine receptor (Homo sapiens), sequence (P14416 whole entry, looked up): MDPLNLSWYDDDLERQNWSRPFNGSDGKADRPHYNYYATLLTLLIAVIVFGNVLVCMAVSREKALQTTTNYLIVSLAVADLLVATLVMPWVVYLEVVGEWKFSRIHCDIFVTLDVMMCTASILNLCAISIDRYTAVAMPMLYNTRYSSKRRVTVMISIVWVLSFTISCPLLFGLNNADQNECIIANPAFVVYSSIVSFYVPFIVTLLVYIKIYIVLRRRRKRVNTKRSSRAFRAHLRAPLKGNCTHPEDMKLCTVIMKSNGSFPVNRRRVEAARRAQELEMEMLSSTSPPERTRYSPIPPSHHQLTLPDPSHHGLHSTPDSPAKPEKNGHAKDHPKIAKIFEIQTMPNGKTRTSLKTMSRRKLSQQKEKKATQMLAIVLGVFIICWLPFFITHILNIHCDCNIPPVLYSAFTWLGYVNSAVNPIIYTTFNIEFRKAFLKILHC

CCO[Si](OCC)(OCC)OCC
inactive: Potency [1] | Potency [2] | Potency [3] | outcome [4] | outcome [5] | Potency [6] | Potency [7] | Potency [8] | Potency [9] | Potency [10] | Potency [11] | Potency [12] | Potency [13] | Potency [14] | Potency [15] | Potency [16] | Potency [17] | Potency [18] | Potency [19] | Potency [20]

OC1OCCOC1O (centres undefined)
inactive: Potency [1] | Potency [2] | Potency [3] | outcome [4] | outcome [5] | Potency [6] | Potency [7] | Potency [8] | Potency [9] | Potency [10] | Potency [11] | Potency [12] | Potency [13] | Potency [14] | Potency [15] | Potency [16] | Potency [17] | Potency [18] | Potency [19] | Potency [20]

CCCCCCCCCCOc1cc2c(=O)c(C(=O)OCC)c[nH]c2cc1OCC
inactive: activity change, negative = cytotoxicity [1] -4.24% [at 8.39 µM] | activity, positive = activation [2] -2.6% [at 8.39 µM] | activity change [3] 0.343% [at 5.22 µM, active compounds read high] | activation [4] -0.128% [at 6.97 µM] | activation [5] 0.101% [at 5.23 µM] | activation [6] 2.59% [at 5.99 µM] | activation [7] 0.878% [at 5.99 µM] | activity change, negative = cytotoxicity [8] 0.282% [at 5.99 µM] | activity change, negative = cytotoxicity [9] 11.2% [at 5.99 µM] | activity change, negative = cytotoxicity [10] -13% [at 5.99 µM] | activation [11] 4.71% [at 5.99 µM] | activity, negative = inhibition [12] 23.4% [at 5.62 µM] | activation [13] 1.5% [at 7.02 µM] | activity, negative = inhibition [14] -9.72% [at 5.58 µM] | activation [15] 0.0185% [at 6.97 µM] | activation [16] 0.069% [at 8.39 µM] | activity change, negative = inhibition [17] 0.102% [at 8.39 µM] | activity change, negative = inhibition [18] 4.81% [at 8.39 µM] | activation [19] -15.9% [at 8.39 µM] | activity change, negative = inhibition [20] 8.14% [at 8.38 µM]

CCC(CO)(CO)COCC(CC)(CO)CO
inactive: Potency [1] | Potency [2] | Potency [3] | outcome [4] | outcome [5] | Potency [6] | Potency [7] | Potency [8] | Potency [9] | Potency [10] | Potency [11] | Potency [12] | Potency [13] | Potency [14] | Potency [15] | Potency [16] | Potency [17] | Potency [18] | Potency [19] | Potency [20]

Cn1cnc2ncnc(N)c21
inactive: Potency [1] | Potency [2] | Potency [3] | outcome [4] | outcome [5] | Potency [6] | Potency [7] | Potency [8] | Potency [9] | Potency [10] | Potency [11] | Potency [12] | Potency [13] | Potency [14] | Potency [15] | Potency [16] | Potency [17] | Potency [18] | Potency [19]

Cc1c(C(C)C)c(=O)n(-c2ccccc2)n1C
inactive: Potency [1] | Potency [2] | Potency [3] | outcome [4] | outcome [5] | Potency [6] | Potency [7] | Potency [8] | Potency [9] | Potency [10] | Potency [11] | Potency [12] | Potency [13] | Potency [14] | Potency [15] | Potency [16] | Potency [17] | Potency [18] | Potency [19] | Potency [20]

From PubChem BioAssay (Tox21)
